This passage reports outcome results from PubChem BioAssay (EPA / NIEHS).

Results filed as inconclusive are left out. The source made the active and inactive calls. Rule for the calls: active = hit-call score of the fitted dose curve at least 0.9, where 1 is the maximum; inconclusive = response in the unintended direction; inactive = score below 0.9.

Chain of Cellular tumor antigen p53 (Homo sapiens) (P04637 whole entry, looked up): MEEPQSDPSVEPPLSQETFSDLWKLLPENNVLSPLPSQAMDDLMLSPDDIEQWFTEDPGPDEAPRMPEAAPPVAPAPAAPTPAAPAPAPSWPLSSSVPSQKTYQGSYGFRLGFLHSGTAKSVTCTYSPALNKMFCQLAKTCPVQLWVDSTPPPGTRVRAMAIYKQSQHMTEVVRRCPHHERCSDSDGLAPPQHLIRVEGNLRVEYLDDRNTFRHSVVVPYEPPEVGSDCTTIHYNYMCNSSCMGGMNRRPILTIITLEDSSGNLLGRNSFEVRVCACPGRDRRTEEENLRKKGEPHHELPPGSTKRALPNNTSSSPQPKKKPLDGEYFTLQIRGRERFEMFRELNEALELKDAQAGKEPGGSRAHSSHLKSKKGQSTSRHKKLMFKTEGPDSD

This assay concerns the target Cellular tumor antigen p53 (Homo sapiens) (UniProt P04637). Nature of the assay: TOX21_p53_BLA_p4_ratio: Tox21 HCT-116 p53 Agonism Beta-lactamase Assay, Ratio, Phase 4 (AID 2283601). In outline:
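HCT116 cells carrying an inducible beta-lactamase reporter were plated at 4000 cells/well, rested 5 h, then exposed to compounds in DMSO (217-fold dilution) for 16 h at 37C. CCF4-AM substrate was loaded 2 h at room temperature; 460/530 nm emission ratio scored gain-of-signal versus DMSO.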
On to `CC(C)=CC(C)(C)C`, for which the result was inactive.
Take `CCc1ccc(C(=O)C(C)CN2CCCCC2)cc1` (stereo not drawn): the result was inactive.
`CCCCCC(C)N` (stereo not drawn): the outcome was inactive.
As for `Cc1ccnc2c1NC(=O)c1cccnc1N2C1CC1`, the entry is “inactive”; as for `COc1ccc(C(=O)NCc2ccc(OCCN(C)C)cc2)cc1OC`, “inactive”.
As for `Cl/C(=C\n1cncn1)c1ccc(Cl)cc1Cl`, the entry is “inactive”; as for `NNc1nnc(NN)c2ccccc12`, “inactive”.
As for `O=C1CC[C@H](C(=O)N2CCCCC2)N1`, the entry is “inactive”; as for `Nc1nc(-c2ccc([N+](=O)[O-])cc2)cs1`, “inactive”.
For `COc1cc(S(C)=O)ccc1-c1nc2ncccc2[nH]1` (stereo not drawn), the result was inactive.
Take `CC(C)(C)NSc1nc2ccccc2s1`: the outcome was inactive.
On to `O=CC1CC=CCC1` (stereo not drawn), for which the result was inactive.
As for `Nc1ccc2cc(S(=O)(=O)O)ccc2c1`, the entry is “inactive”.
As for `C=CCCCC`, the result was inactive.
As for `O=C(O)CCNC(=O)c1ccc(N=Nc2ccc(O)c(C(=O)O)c2)cc1`, the entry is “inactive”; as for `CCN1CCc2nc(N)oc2CC1`, “inactive”; as for `CCc1ccc(CC)cc1`, “inactive”.
The result for `C[C@@H]1CC[C@@]2(OC1)O[C@H]1C[C@H]3[C@@H]4CC[C@H]5C[C@@H](O)CC[C@]5(C)[C@H]4CC(=O)[C@]3(C)[C@H]1[C@@H]2C` reads “inactive”.
As for `COc1ccc(C=NNC(=O)c2ccncc2)c(C(=O)O)c1OC`, the entry is “inactive”.
On to `NC(=O)c1cn(Cc2c(F)cccc2F)nn1`, for which the result was inactive.
Consider `c1cc2c3c(c1)ccc1cccc(c13)C2`, for which the result was inactive.
The result for `CC(=O)NC(=O)c1ccccc1O` reads “inactive”.
As for `CC/C=C(\C(=O)N[C@@H]1C(=O)N2C(C(=O)OCOC(=O)C(C)(C)C)=C(COC(N)=O)CS[C@H]12)c1csc(N)n1`, the outcome was inactive.
Turning to `C[C@@H](c1ncncc1F)[C@](O)(Cn1cncn1)c1ccc(F)cc1F`, the result was inactive.
The result for `c1ccc2nccnc2c1` reads “inactive”; that for `O=C1NC(=O)[C@H]2[C@@H]1[C@@H]1C=C[C@H]2C1`, “inactive”; that for `Cc1cc(NC(=O)C2=C(O)c3ccccc3S(=O)(=O)N2C)no1`, “inactive”.
On to `CCN(CC)CCOC(=O)C1(c2ccccc2)CCCC1`, for which the result was inactive.
For `CCOC(=O)[C@H](CCc1ccccc1)N[C@@H](C)C(=O)N1CC2(C[C@H]1C(=O)O)SCCS2`, the result was inactive.
On to `CN(C)CC[C@@H](c1ccc(Cl)cc1)c1ccccn1`, for which the outcome was inactive.
As to `CCc1cccc(C)c1`, the result was inactive.
On to `O=C(O)c1ccc(O)cc1O`, for which the outcome was inactive.
`CCCCCCCCCCCCCCCCCl`: the result was inactive.
